# ADAM17 inh: ADAM17 inhibitors, primary screen, biochemical, QFRET. Disintegrin and metalloproteinase domain-containing protein 17 (Homo sapiens), P78536. inhibition, % at 6.95 µM. AID 720648, 2013. 370,000 tested, 0.83% active. recombinant ADAM17, EDANS/DABCYL FRET peptide cleavage;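 active = inhibition above the mean of compounds lying between control limits plus 3 SD, set per campaign, cut at about 8.5% in these data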
# ADAM10 inh: human ADAM10 inhibitors, primary screen, biochemical, QFRET, HTS; Disintegrin and metalloproteinase domain-containing protein 10 (Homo sapiens), O14672; recombinant ADAM10, EDANS/DABCYL FRET peptide cleavage, 3 h; inhibition, % at 7 µM; 370,000 tested, 0.62% active; AID 720582, 2013;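 active = inhibition above a per-campaign cutoff equal to the mean of compounds falling between control-based bounds plus 3 SD, cut at about 20% in these data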
# KLK7 zymogen act: proKLK7 zymogen activators, primary screen, biochemical, fluorescence intensity | Kallikrein-7 (Homo sapiens), P49862 | purified proKLK7, EDANS-DABCYL substrate fluorescence; 100% is mature enzyme control, 0% vehicle | activation, % at 7 µM | 370,000 tested, 0.9% active | AID 652039, 2013;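 active = activation above the mean of all tested compounds plus 3 SD, computed per campaign excluding outliers beyond control limits, cut at about 13% in these data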
# Pemphigus Ab inh: inhibitors of pemphigus antibody binding to DSG3, primary screen, biochemical, bead-based, flow cytometry, scFv-GFP; Desmoglein-3 (Homo sapiens), P32926; DSG3-coupled beads, scFv-anti-DSG3-GFP binding; hits give low values; binding (percent of control), % at 10 µM; 310,000 tested, 0.48% active; AID 588358, 2011;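 active = binding more than 3 SD below its plate's average and above zero; inconclusive = below that plate limit but binding exactly zero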;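 note: hits lower antibody fragment binding to DSG3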
# Target sequence (P32926 whole entry, looked up, the tested form may be a part): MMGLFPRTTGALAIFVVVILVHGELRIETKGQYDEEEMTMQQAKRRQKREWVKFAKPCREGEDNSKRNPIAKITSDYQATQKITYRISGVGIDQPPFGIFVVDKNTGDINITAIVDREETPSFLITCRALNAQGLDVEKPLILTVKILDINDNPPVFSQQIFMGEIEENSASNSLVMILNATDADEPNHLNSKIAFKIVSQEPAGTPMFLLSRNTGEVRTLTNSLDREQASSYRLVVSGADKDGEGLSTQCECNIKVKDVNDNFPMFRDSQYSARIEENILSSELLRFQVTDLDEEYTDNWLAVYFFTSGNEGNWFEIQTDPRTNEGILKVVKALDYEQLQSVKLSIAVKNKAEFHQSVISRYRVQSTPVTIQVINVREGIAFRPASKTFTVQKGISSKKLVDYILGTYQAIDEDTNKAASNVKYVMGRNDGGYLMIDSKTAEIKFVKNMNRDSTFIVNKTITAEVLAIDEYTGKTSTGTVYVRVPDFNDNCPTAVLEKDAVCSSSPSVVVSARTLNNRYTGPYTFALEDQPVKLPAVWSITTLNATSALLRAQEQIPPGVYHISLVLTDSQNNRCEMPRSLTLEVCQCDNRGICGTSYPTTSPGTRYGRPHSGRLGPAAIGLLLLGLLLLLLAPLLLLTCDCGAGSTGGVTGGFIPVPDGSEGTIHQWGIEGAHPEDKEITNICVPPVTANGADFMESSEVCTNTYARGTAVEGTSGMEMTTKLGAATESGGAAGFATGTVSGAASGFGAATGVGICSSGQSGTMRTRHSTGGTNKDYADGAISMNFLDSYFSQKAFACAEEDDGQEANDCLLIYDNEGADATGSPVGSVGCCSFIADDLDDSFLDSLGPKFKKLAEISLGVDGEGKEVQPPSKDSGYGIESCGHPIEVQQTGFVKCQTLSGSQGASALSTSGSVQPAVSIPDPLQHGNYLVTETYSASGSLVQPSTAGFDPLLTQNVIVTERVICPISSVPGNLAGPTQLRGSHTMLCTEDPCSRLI
# rCAG binder-1: binders of r(CAG) RNA repeats, primary screen, biochemical, fluorescence; 370,000 tested, 1.3% active; inhibition, % at 3 µM; r(CAG) RNA repeat, TO-PRO-1 dye displacement fluorescence;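 active = inhibition above the plate cutoff, the mean of all test compounds on that plate plus 3 SD, cut at about 35% in these data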;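 note: higher means more dye released from RNA so lower well fluorescence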
# MPTP inh: mitochondrial permeability transition pore inhibitors, primary screen, biochemical, isolated mouse mitochondria, absorbance | Ca2+ swelling absorbance, 30 min | inhibition, % at 10 µM | 360,000 tested, 1.4% active;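 active = inhibition of 50% or more, scaled per plate between neutral and stimulator controls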
# rCAG binder conf: small molecules binding CAG repeat RNA – biochemical, fluorescence, confirmation; shares compounds with rCAG binder-1; r(CAG) RNA repeat, TO-PRO-1 dye displacement fluorescence; inhibition, % at 3 µM; 4,300 tested, 70% active; AID 652065, 2013;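 active = inhibition above a per-plate cutoff, the mean inhibition of sample wells plus 3 SD, cut at about 35% in these data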;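 note: loss of TO-PRO-1 fluorescence as compound displaces dye from 1x1 AA loop RNA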
# DNA CAG counter: displacement of TO-PRO-1 from CAG DNA duplex, counter-screen for rCAG RNA repeat binder project, biochemical, fluorescence, TO-PRO-1 dye, d(CAG) DNA oligo; shares compounds with rCAG binder-1; d(CAG) DNA oligo TO-PRO-1 dye displacement; inhibition, % at 3 µM; 4,300 tested, 94% active;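 active = inhibition above its plate's cutoff, the mean test-well inhibition plus 3 SD, cut at about 4.8% in these data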;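 note: hits displace the dye from DNA and so lower well fluorescence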
# DNA CAG DR: inhibitors of DNA CAG/GTC TO-PRO-1 complex, dose response, counter-screen for rCAG RNA repeat binder project, biochemical, fluorescence, TO-PRO-1 dye | IC50, µM | 250 tested, 20% active | shares compounds with rCAG binder-1 | AID 686960, 2013 | DNA CAG/GTC duplex TO-PRO-1 dye displacement fluorescence; in the data active = IC50 below about 10 µM
# dCAG DNA bind: TO-PRO-1 dye complex inhibitors on d(CAG) DNA, dose response, counter-screen, biochemical, fluorescence, late stage | shares compounds with rCAG binder-1 | d(CAG) DNA duplex TO-PRO-1 dye displacement | IC50, µM | 30 tested, 80% active | AID 720649, 2013
# rCAG binder-2: molecules binding r(CAG) RNA repeats, late stage dose response, late-stage follow-up, biochemical, fluorescence, dose response, powder samples. AID 720651, 2013. r(CAG) RNA TO-PRO-1 dye displacement. IC50, µM. shares compounds with rCAG binder-1. 30 tested, 100% active
# A number is an active result; - = inactive; ? = inconclusive; . = no result given. This is a sample that favours compounds with a hit; in the whole collection about 4.7% have one here. Unless noted, the rule behind the calls is not given here.
SMILES,ADAM17 inh,ADAM10 inh,KLK7 zymogen act,Pemphigus Ab inh,rCAG binder-1,MPTP inh,rCAG binder conf,DNA CAG counter,others
COC(=O)c1ccc(CNC(=O)CCc2c[nH]c3ccccc23)cc1,-,-,-,-,-,-,.,.,
CC1=CC(C)(C)N2C(=O)C3(NCCc4c3[nH]c3ccccc43)c3cc(C)cc1c32 (centres undefined),-,-,-,-,-,-,.,.,
CC(C)n1nnnc1C1(C)CN(S(C)(=O)=O)CC(=O)N1Cc1cccc(C(F)(F)F)c1 (centres undefined),-,-,-,.,-,.,.,.,
Cc1ccc(S(=O)(=O)NN=Cc2c(O)ccc3ccccc23)cc1,-,-,-,-,41,-,46,15,
Cc1noc(NS(=O)(=O)c2ccc(NC(=O)CSc3nnc4c(n3)[nH]c3ccccc34)cc2)c1C,-,-,-,-,65,-,67,32,
O=C(NC1=N[C@@]2(C=C3CCCCC3n3c(=O)n(-c4ccccc4)c(=O)n32)CN1Cc1ccccc1)c1ccccc1 (some centres undefined),-,-,-,.,42,.,38,15,
O=C(O)/C(=C\c1ccc(Cl)c([N+](=O)[O-])c1)c1ccc(S(=O)(=O)N2CCCC2)s1,-,-,-,-,71,-,47,15,
Cc1cc(C)nc(NS(=O)(=O)c2ccc(NC(=O)C3(c4ccc([N+](=O)[O-])cc4)CCCC3)cc2)n1,-,-,-,-,40,-,-,9.0,
Cc1cccc(Cn2cc(COC(=O)N3CCOCC3)nn2)c1,-,-,-,.,-,.,.,.,
N#Cc1c(-c2ccccc2)cc(-c2cccs2)nc1SCC(=O)O,-,-,-,-,50,-,41,17,
CC(C)(C)c1ccc(CC(=O)N2CCC2(C)C(=O)NS(=O)(=O)c2ccccc2C(F)(F)F)cc1 (centres undefined),-,-,-,.,58,-,45,13,
Cc1cccc2sc(NNC(=O)c3ccc(S(=O)(=O)N4CCc5ccccc5C4)cc3)nc12,-,-,-,-,54,-,59,30,
CC[n+]1c(/C=C/c2ccc(OC)c(OC)c2)ccc2ccccc21,-,-,-,-,-,-,.,.,
COc1cccc(N)c1,-,-,-,.,-,.,.,.,
COC(=O)C1OC(OC2CC[C@]3(C)C(CC[C@@]4(C)[C@@H]3CC=C3[C@@H]5CC(C)(C)CC[C@]5(C(=O)OC5OC(CO)C(O)C(O)C5O)CC[C@]34C)C2(C)C)C(O)C(O)C1O[C@H]1OCC(O)C(O)C1O (some centres undefined),.,.,.,-,.,-,.,.,
NC(=O)c1c(N)[nH]c(C(=O)c2ccccc2)c1-c1ccc(Br)cc1,-,-,-,.,-,.,.,.,
COc1cccc(CC(=O)NCC2CCN(C(=O)C(=O)c3cccs3)CC2)c1,-,-,-,.,-,.,.,.,
COC(=O)[C@]12C[C@H](CC(=O)NCc3ccc(C)o3)C(=O)N(Cc3ccccc3)C1=C[C@H](COCc1ccccc1)O[C@@H]2C,-,-,-,.,-,.,.,.,
CC1(C(=O)NS(=O)(=O)c2ccc(Cl)s2)CCN1C(=O)C1(c2ccccc2)CCCC1 (centres undefined),-,-,-,.,49,-,51,16,
O=C(Nc1cccc(F)c1)Nc1ccc2c(c1)C(=O)OC2,-,-,-,-,-,-,.,.,
O=C(CN1C(=O)CCSc2ccccc21)Nc1ccc(Cl)cc1,-,-,-,.,-,.,.,.,
O=C(Nc1cc([N+](=O)[O-])ccc1Cl)C(Sc1ccccc1)c1ccccc1 (centres undefined),-,-,-,-,-,-,.,.,
COc1ccc(NS(=O)(=O)c2cc([N+](=O)[O-])ccc2NN=Cc2ccccc2OCC(=O)O)cc1,-,-,-,-,85,-,88,63,
Cc1nc(C(=O)Nc2ccc(Cl)cc2)sc1C1(C)CC(c2cccc([N+](=O)[O-])c2)=NO1 (centres undefined),-,-,-,-,-,-,.,.,
CCOc1cc(/C=C2\SC(=Nc3ccccc3)N(c3ccccc3)C2=O)ccc1OCC(=O)O,-,-,-,.,65,-,71,30,DNA CAG DR=-
SMILES,ADAM17 inh,ADAM10 inh,KLK7 zymogen act,Pemphigus Ab inh,rCAG binder-1,MPTP inh,rCAG binder conf,DNA CAG counter,others
CCCCCCCCCCCCNC[C@@H]1CSCCS(=O)(=O)N1,-,-,-,.,-,.,.,.,
COc1cccc(CSC(C(=O)O)c2ccccc2)c1 (centres undefined),-,-,-,-,-,-,.,.,
CCCn1nc(C(=O)Nc2cc(S(=O)(=O)Nc3ccc(OC)cc3)ccc2O)c2ccccc2c1=O,-,-,-,-,62,-,54,19,
CCn1c(SCC(=O)Nc2ccc(C(=O)OC)cc2)nnc1-c1cccc(Cl)c1,-,-,-,.,-,.,.,.,
COc1ccc(C2CC(=O)C(c3cccc(F)c3)=CN2Cc2ccccc2)cc1 (centres undefined),-,-,-,.,-,.,.,.,
O=C(O)c1ccc(/C=N/NC(=O)c2cc3ccccc3cc2O)cc1,-,-,-,.,47,-,-,7.6,
CC(C)N1CCN(Cc2cc3ccccc3[nH]2)CC1CCO (centres undefined),-,-,-,-,-,-,.,.,
COc1cccc(Nc2nc(-c3sc(NC(=O)c4ccco4)nc3C)cs2)c1,-,-,-,-,37,-,-,17,
O=C(NNC(=S)NC(=O)c1ccccc1[N+](=O)[O-])c1ccccc1O,-,-,-,-,-,-,.,.,
CCCCC[C@@H]1C=C(C(=O)O)[C@H](c2ccc(Br)cc2)N1S(=O)(=O)c1ccc(C)cc1,-,-,-,-,80,-,69,31,
CC1(C(=O)NS(=O)(=O)Cc2ccccc2C(F)(F)F)CCN1C(=O)C/C=C/c1ccccc1 (centres undefined),-,-,-,.,46,-,51,10,DNA CAG DR=-
